± gives the standard deviation of the averaged measurements. Of roughly 5,400 targets only a part is listed; those with the largest changes were picked by preference.

Results on 38 targets are retold here after the supplement of paper PMC6411743.

UniProt O43760, sequence (O43760 whole entry): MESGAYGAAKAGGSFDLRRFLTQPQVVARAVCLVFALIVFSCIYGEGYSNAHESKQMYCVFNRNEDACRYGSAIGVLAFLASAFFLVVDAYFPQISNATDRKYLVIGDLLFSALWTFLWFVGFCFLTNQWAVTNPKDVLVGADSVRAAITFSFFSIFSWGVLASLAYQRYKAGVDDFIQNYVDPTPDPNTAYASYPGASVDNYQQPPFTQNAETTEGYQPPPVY
UniProt Q96SW2, sequence (Q96SW2 whole entry, one chain of several): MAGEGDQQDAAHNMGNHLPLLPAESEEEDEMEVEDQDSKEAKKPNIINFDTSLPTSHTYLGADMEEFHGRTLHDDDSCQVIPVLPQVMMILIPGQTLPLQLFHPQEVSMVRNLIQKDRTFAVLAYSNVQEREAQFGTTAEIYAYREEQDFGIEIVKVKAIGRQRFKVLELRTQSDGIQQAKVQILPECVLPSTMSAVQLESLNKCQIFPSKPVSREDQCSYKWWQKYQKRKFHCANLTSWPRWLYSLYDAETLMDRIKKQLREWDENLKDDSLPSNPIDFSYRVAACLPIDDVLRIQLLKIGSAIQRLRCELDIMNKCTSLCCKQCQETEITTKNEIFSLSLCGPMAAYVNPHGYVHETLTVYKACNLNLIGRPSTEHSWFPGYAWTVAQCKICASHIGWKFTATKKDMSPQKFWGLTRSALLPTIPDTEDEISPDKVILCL
UniProt O60870, sequence (O60870 whole entry): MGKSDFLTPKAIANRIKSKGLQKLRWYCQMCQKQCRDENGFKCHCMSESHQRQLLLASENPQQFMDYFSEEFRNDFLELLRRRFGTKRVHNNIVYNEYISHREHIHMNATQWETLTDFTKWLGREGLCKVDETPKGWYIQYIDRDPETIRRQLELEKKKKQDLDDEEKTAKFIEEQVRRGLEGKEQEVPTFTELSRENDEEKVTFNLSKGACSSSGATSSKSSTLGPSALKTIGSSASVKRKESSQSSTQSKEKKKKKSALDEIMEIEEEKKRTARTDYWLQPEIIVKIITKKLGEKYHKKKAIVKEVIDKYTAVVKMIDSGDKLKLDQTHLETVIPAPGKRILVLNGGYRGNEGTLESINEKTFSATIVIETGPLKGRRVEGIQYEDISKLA
UniProt O75828, sequence (O75828 whole entry): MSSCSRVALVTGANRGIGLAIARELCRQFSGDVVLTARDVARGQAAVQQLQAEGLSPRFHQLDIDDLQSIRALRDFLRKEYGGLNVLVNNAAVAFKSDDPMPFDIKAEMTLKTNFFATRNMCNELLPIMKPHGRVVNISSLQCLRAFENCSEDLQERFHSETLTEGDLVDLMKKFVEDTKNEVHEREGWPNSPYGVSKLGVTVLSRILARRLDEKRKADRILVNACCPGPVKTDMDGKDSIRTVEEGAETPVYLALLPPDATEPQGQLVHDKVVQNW
UniProt P20339, sequence (P20339 whole entry): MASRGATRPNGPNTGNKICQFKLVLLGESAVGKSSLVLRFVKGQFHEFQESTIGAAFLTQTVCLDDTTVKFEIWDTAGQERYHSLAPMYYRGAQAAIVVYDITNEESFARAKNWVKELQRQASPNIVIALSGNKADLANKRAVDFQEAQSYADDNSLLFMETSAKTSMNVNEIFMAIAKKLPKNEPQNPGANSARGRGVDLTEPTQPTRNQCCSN
UniProt P04150, sequence (P04150 whole entry): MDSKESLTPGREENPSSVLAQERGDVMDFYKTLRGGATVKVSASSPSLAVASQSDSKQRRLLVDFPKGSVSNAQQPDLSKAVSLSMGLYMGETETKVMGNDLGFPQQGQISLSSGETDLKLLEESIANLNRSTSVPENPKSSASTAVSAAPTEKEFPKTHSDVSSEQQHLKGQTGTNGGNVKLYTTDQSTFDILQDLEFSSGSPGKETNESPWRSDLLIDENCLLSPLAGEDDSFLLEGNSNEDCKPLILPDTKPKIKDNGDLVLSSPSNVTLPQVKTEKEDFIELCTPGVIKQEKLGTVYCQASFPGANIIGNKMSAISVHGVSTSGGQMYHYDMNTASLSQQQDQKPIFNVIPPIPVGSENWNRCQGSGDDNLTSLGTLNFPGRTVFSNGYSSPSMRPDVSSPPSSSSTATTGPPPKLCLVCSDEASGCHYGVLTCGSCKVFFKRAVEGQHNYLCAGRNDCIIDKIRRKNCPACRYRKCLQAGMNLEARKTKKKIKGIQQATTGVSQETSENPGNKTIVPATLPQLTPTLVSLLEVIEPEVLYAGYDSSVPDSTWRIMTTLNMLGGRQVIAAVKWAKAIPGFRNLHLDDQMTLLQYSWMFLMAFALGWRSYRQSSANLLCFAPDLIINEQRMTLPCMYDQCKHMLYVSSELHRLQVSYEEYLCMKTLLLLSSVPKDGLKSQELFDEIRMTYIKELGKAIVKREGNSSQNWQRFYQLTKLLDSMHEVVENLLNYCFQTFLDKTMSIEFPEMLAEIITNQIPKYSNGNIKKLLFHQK
UniProt P25705, sequence (P25705 whole entry): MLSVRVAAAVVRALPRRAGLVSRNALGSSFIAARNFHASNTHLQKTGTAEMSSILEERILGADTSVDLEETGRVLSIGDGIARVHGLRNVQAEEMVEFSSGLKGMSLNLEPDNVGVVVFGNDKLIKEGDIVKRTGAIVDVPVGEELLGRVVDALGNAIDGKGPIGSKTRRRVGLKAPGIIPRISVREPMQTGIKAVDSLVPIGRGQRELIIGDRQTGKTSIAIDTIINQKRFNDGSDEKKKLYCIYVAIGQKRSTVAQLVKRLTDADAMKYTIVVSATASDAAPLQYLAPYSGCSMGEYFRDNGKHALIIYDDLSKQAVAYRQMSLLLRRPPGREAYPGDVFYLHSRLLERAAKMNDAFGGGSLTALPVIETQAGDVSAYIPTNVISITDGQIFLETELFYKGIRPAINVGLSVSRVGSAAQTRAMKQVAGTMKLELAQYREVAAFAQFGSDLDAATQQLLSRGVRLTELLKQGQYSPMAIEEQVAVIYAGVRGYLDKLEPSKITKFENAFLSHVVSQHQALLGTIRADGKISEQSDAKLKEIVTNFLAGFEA
UniProt P09651, sequence (P09651 whole entry): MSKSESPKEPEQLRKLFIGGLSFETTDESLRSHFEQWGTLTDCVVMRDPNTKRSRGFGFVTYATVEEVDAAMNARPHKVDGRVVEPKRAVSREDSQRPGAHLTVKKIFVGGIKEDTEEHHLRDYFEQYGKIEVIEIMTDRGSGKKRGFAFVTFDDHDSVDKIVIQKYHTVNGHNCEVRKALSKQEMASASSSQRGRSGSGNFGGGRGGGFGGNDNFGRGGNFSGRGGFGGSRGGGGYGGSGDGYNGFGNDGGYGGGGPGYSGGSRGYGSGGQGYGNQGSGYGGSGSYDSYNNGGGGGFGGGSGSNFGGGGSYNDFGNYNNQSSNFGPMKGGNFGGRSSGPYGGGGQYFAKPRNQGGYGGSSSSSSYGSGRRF
UniProt P12931, sequence (P12931 whole entry, looked up): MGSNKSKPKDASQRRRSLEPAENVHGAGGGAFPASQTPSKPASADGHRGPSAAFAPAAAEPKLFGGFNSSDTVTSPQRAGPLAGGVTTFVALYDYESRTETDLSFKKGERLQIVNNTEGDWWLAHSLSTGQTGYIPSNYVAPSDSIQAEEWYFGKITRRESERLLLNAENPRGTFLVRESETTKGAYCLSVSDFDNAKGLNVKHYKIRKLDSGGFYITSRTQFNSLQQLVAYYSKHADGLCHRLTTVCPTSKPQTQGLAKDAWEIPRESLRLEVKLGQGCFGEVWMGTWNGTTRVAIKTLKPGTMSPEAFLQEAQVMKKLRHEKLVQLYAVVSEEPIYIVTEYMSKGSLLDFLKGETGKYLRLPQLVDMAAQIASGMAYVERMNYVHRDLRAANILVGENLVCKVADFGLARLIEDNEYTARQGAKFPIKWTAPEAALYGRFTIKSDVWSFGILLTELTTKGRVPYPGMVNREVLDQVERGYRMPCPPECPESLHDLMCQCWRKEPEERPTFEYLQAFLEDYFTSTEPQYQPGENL
UniProt P46109, sequence (P46109 whole entry): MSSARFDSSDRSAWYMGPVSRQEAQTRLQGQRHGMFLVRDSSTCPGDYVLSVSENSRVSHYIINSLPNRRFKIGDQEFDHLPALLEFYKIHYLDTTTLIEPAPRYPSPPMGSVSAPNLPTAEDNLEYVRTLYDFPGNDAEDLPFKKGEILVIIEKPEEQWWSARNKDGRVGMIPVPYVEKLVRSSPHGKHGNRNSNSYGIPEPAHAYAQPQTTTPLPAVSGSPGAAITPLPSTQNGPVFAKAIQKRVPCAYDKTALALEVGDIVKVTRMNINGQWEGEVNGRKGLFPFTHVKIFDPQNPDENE
UniProt P22830, sequence (P22830 whole entry, one chain of several): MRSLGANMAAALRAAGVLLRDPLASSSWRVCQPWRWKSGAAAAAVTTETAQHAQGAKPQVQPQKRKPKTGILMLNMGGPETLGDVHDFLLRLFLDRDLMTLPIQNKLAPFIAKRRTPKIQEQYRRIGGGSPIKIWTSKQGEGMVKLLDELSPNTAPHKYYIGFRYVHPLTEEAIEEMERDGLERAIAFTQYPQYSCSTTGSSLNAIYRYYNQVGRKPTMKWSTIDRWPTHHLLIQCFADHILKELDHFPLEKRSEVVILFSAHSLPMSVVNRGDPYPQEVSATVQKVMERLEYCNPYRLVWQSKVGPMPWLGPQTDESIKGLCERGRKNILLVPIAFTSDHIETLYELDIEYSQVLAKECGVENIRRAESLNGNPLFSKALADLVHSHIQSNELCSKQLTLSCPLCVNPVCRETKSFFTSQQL
UniProt Q13227, sequence (Q13227 whole entry, one chain of several): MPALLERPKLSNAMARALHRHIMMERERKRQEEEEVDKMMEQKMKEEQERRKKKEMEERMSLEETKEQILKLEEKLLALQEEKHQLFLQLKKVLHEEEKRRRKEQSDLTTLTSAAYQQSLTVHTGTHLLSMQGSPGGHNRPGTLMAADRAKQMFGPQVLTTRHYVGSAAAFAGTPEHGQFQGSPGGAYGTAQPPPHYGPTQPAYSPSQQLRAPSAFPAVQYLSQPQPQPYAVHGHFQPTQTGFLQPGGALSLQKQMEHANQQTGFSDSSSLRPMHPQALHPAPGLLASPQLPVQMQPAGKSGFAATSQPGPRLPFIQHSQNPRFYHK

Compound in the first assay: Nc1nc2c(ncn2[C@@H]2O[C@H](COP(=O)(O)OP(=O)(O)OP(=O)(O)O)[C@@H](O)[C@H]2O)c(=O)[nH]1 [guanosine triphosphate]
As to the kind of experiment: NP40-soluble protein abundance relative to vehicle (solubility fold change) (ratio); higher = more soluble protein in presence of GTP. The settings on record: concentration: 1mM. In short, it runs like this:
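In three independent experiments, Jurkat crude lysate made by Dounce homogenisation was treated for 10 min at room temperature and then 3 min at 37 °C with eight concentrations ranging from 0.1 to 10 mM. It was then solubilised with 0.8% NP40 plus benzonase for 60 min at 4 °C and ultracentrifuged. The supernatant was TMT-labelled for LC-MS/MS, and each value is the fold change against the detergent-processed vehicle for the same replicate, using vsn-normalised intensities.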
For H2AFX (UniProt P16104), the NP40-soluble protein abundance turned out to be 1.07 ± 0.068.

UniProt P09651|P09651-2: the NP40-soluble protein abundance is 1.17 ± 0.11.

For the target UniProt O43760|O43760-2, the NP40-soluble protein abundance amounted to 0.911 ± 0.076.

Regarding “UniProt P04150|P04150-10|P04150-2|P04150-3|P04150-5|P04150-6|P04150-7|P04150-8|P04150-9|P04150-11|P04150-12|P04150-13”, the NP40-soluble protein abundance amounted to 1.14 ± 0.072.

Regarding J3QT87|Q96SW2|Q96SW2-2 (UniProt Q96SW2), the NP40-soluble protein abundance is 0.979 ± 0.034.

As to UniProt P20339|P20339-2, the NP40-soluble protein abundance was 0.875 ± 0.057.

Take CBR3 (UniProt O75828): the NP40-soluble protein abundance is 1.11 ± 0.029.

With P0C0S5|Q71UI9 (UniProt Q71UI9+P0C0S5), the NP40-soluble protein abundance worked out at 1.11 ± 0.065.

In the case of “UniProt O95758-2|O95758-6|O95758|O95758-1|O95758-4|O95758-5|O95758-7”, the NP40-soluble protein abundance came to 1.02 ± 0.064.

As for KIN (UniProt O60870), the NP40-soluble protein abundance turned out to be 0.9497 ± 0.0058.

UniProt P25705|P25705-2: the NP40-soluble protein abundance was 0.998 ± 0.062.

The same assay, now with this note: concentration: 2mM.
UniProt O43665|O43665-2|O43665-3: the NP40-soluble protein abundance was found to be 0.865 ± 0.068.

Regarding UniProt O00567, the NP40-soluble protein abundance worked out at 1.23 ± 0.075.

As to ARID1A (UniProt O14497), the NP40-soluble protein abundance was found to be 1.08 ± 0.084.

Regarding J3QTA6|Q9BRQ6 (UniProt Q9BRQ6), the NP40-soluble protein abundance was 1.15 ± 0.054.

On to AKR1A1 (UniProt P14550), for which the NP40-soluble protein abundance is 0.876 ± 0.037.

As for J3QQJ5|Q9Y2L5 (UniProt Q9Y2L5), the NP40-soluble protein abundance amounted to 1.03 ± 0.11.

Consider UniProt P17096|P17096-2, for which the NP40-soluble protein abundance was determined as 1.33 ± 0.12.

As to AK4 (UniProt P27144), the NP40-soluble protein abundance stood at 1 ± 0.075.

Regarding UniProt P12931|P12931-2, the NP40-soluble protein abundance was 0.9845 ± 0.0092.

UniProt O14776|O14776-2: the NP40-soluble protein abundance amounted to 0.953 ± 0.083.

With UniProt P17812, the NP40-soluble protein abundance came out at 0.916 ± 0.096.

Take NUDT2 (UniProt P50583): the NP40-soluble protein abundance turned out to be 0.877 ± 0.15.

On to CRKL (UniProt P46109), for which the NP40-soluble protein abundance came out at 0.932 ± 0.073.

As for “UniProt P11388|P11388-2|P11388-3|P11388-4”, the NP40-soluble protein abundance was found to be 1.43 ± 0.052.

Regarding NUP62 (UniProt P37198), the NP40-soluble protein abundance is 0.955 ± 0.038.

K7EPN2|P22830|P22830-2 (UniProt P22830): the NP40-soluble protein abundance amounted to 0.945 ± 0.055.

For UniProt O15111, the NP40-soluble protein abundance worked out at 0.964 ± 0.081.

Take UniProt O60508|Q5SRN1: the NP40-soluble protein abundance worked out at 1.072 ± 0.0076.

Take SLC16A7 (UniProt O60669): the NP40-soluble protein abundance was determined as 1.06 ± 0.15.

Take FXR1 (UniProt P51114): the NP40-soluble protein abundance is 1.54 ± 0.07.

In the case of “P15531-2|P22392-2|Q32Q12 (UniProt Q32Q12+P22392+P15531)”, the NP40-soluble protein abundance stood at 0.909 ± 0.068.

With UniProt P54578|P54578-2, the NP40-soluble protein abundance was found to be 0.922 ± 0.013.

With M0R2S1|P62987 (UniProt P62987), the NP40-soluble protein abundance was determined as 0.915 ± 0.11.

As to RPL21 (UniProt P46778), the NP40-soluble protein abundance is 1.01 ± 0.14.

Take “I3L3Y9|I3L4X7|Q13227|Q13227-2 (UniProt Q13227)”: the NP40-soluble protein abundance came to 1.01 ± 0.072.

On to PPT1 (UniProt P50897), for which the NP40-soluble protein abundance was 0.872 ± 0.12.

For the target URB1 (UniProt O60287), the NP40-soluble protein abundance stood at 1.41 ± 0.097.

For H2AFX (UniProt P16104), the NP40-soluble protein abundance came out at 1.13 ± 0.075.

With UniProt P09651|P09651-2, the NP40-soluble protein abundance is 1.16 ± 0.065.

Consider UniProt O43760|O43760-2, for which the NP40-soluble protein abundance stood at 0.915 ± 0.083.

For the target “UniProt P04150|P04150-10|P04150-2|P04150-3|P04150-5|P04150-6|P04150-7|P04150-8|P04150-9|P04150-11|P04150-12|P04150-13”, the NP40-soluble protein abundance came out at 1.07 ± 0.029.

As to J3QT87|Q96SW2|Q96SW2-2 (UniProt Q96SW2), the NP40-soluble protein abundance turned out to be 1.03 ± 0.12.

As to UniProt P20339|P20339-2, the NP40-soluble protein abundance came to 0.937 ± 0.059.

Consider CBR3 (UniProt O75828), for which the NP40-soluble protein abundance was 1.06 ± 0.082.

On to P0C0S5|Q71UI9 (UniProt Q71UI9+P0C0S5), for which the NP40-soluble protein abundance came out at 1.11 ± 0.06.

In the case of “UniProt O95758-2|O95758-6|O95758|O95758-1|O95758-4|O95758-5|O95758-7”, the NP40-soluble protein abundance was determined as 1.05 ± 0.11.

Regarding KIN (UniProt O60870), the NP40-soluble protein abundance is 0.929 ± 0.029.

UniProt P25705|P25705-2: the NP40-soluble protein abundance is 1.01 ± 0.087.

The same assay, now with this note: concentration: 4mM.
On to UniProt O43665|O43665-2|O43665-3, for which the NP40-soluble protein abundance was found to be 0.791 ± 0.038.

For the target UniProt O00567, the NP40-soluble protein abundance worked out at 1.55 ± 0.12.

As for ARID1A (UniProt O14497), the NP40-soluble protein abundance is 1.1 ± 0.1.

On to J3QTA6|Q9BRQ6 (UniProt Q9BRQ6), for which the NP40-soluble protein abundance amounted to 1.15 ± 0.09.

With AKR1A1 (UniProt P14550), the NP40-soluble protein abundance was 0.873 ± 0.047.

J3QQJ5|Q9Y2L5 (UniProt Q9Y2L5): the NP40-soluble protein abundance stood at 1 ± 0.14.

With UniProt P17096|P17096-2, the NP40-soluble protein abundance is 1.37 ± 0.14.

AK4 (UniProt P27144): the NP40-soluble protein abundance came out at 1.03 ± 0.11.

Regarding UniProt P12931|P12931-2, the NP40-soluble protein abundance was determined as 0.905 ± 0.063.

As to UniProt O14776|O14776-2, the NP40-soluble protein abundance amounted to 0.989 ± 0.079.

On to UniProt P17812, for which the NP40-soluble protein abundance is 0.904 ± 0.077.

Consider NUDT2 (UniProt P50583), for which the NP40-soluble protein abundance was found to be 1.8 ± 0.49.

Consider CRKL (UniProt P46109), for which the NP40-soluble protein abundance amounted to 0.921 ± 0.076.

Turning to “UniProt P11388|P11388-2|P11388-3|P11388-4”, the NP40-soluble protein abundance came to 1.73 ± 0.1.

With NUP62 (UniProt P37198), the NP40-soluble protein abundance was determined as 0.988 ± 0.064.

In the case of K7EPN2|P22830|P22830-2 (UniProt P22830), the NP40-soluble protein abundance was 0.958 ± 0.039.

Consider UniProt O15111, for which the NP40-soluble protein abundance was 0.961 ± 0.06.

Take UniProt O60508|Q5SRN1: the NP40-soluble protein abundance is 1.05 ± 0.034.

As for SLC16A7 (UniProt O60669), the NP40-soluble protein abundance was determined as 1.1 ± 0.079.

For FXR1 (UniProt P51114), the NP40-soluble protein abundance amounted to 1.885 ± 0.0094.

With “P15531-2|P22392-2|Q32Q12 (UniProt Q32Q12+P22392+P15531)”, the NP40-soluble protein abundance was found to be 0.9 ± 0.017.

With UniProt P54578|P54578-2, the NP40-soluble protein abundance was 0.903 ± 0.026.

For M0R2S1|P62987 (UniProt P62987), the NP40-soluble protein abundance turned out to be 0.89 ± 0.089.

As to RPL21 (UniProt P46778), the NP40-soluble protein abundance is 0.914 ± 0.2.

“I3L3Y9|I3L4X7|Q13227|Q13227-2 (UniProt Q13227)”: the NP40-soluble protein abundance is 1.02 ± 0.11.

As to PPT1 (UniProt P50897), the NP40-soluble protein abundance amounted to 0.873 ± 0.068.

For the target URB1 (UniProt O60287), the NP40-soluble protein abundance is 1.79 ± 0.072.

As for H2AFX (UniProt P16104), the NP40-soluble protein abundance was 1.2 ± 0.088.

Take UniProt P09651|P09651-2: the NP40-soluble protein abundance was found to be 1.16 ± 0.08.

As for UniProt O43760|O43760-2, the NP40-soluble protein abundance worked out at 0.908 ± 0.088.

In the case of “UniProt P04150|P04150-10|P04150-2|P04150-3|P04150-5|P04150-6|P04150-7|P04150-8|P04150-9|P04150-11|P04150-12|P04150-13”, the NP40-soluble protein abundance came out at 1.01 ± 0.043.

As for J3QT87|Q96SW2|Q96SW2-2 (UniProt Q96SW2), the NP40-soluble protein abundance was 1.05 ± 0.061.

As to UniProt P20339|P20339-2, the NP40-soluble protein abundance was 0.865 ± 0.034.

As to CBR3 (UniProt O75828), the NP40-soluble protein abundance amounted to 1.04 ± 0.082.

Regarding P0C0S5|Q71UI9 (UniProt Q71UI9+P0C0S5), the NP40-soluble protein abundance is 1.12 ± 0.06.

With “UniProt O95758-2|O95758-6|O95758|O95758-1|O95758-4|O95758-5|O95758-7”, the NP40-soluble protein abundance is 0.994 ± 0.088.

Take KIN (UniProt O60870): the NP40-soluble protein abundance turned out to be 0.916 ± 0.021.

Consider UniProt P25705|P25705-2, for which the NP40-soluble protein abundance is 0.986 ± 0.088.
